Reference: paper PMC7862700, “An all-to-all approach to the identification of sequence-specific readers for epigenetic DNA modifications on cytosine”

What was measured:
Experiment in all cases: DAPPL (digital affinity profiling via proximity ligation, sequencing); 10 mM Tris-HCl pH 7.5, 50 mM NaCl, 1 mM DTT, 4% glycerol, room temperature, 30 min; GST-TFs on glutathione beads, 16-mer random dsDNA library, 0.1% formaldehyde crosslink after washing; high values mean tight binding
Details in all cases: protein: recombinant; tags: N-terminal GST; dsDNA, one strand shown
ERF = molecular target: T1, ERF (Homo sapiens, UniProt P50548 1-548)
T1 sequence: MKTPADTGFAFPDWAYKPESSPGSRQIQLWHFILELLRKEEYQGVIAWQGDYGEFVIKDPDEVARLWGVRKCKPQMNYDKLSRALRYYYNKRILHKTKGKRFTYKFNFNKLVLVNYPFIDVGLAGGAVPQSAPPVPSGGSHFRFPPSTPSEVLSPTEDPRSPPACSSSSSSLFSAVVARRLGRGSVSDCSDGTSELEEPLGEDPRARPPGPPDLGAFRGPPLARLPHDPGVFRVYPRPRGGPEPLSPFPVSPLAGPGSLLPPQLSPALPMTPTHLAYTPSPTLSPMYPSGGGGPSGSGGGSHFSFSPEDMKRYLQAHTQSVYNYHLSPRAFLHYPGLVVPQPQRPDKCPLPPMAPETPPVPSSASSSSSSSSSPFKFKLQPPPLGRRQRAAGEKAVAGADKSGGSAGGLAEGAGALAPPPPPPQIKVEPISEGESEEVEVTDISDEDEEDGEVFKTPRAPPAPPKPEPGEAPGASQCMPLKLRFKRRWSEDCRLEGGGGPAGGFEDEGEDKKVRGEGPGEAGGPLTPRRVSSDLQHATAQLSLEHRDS
How it was run: (§1)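 Pools of DNA-barcoded human transcription factors, expressed in yeast as GST fusions on glutathione beads and combined with a tag-only sample, were incubated with 200 nmole of a 16-mer random double-stranded DNA library. Incubation took 30 min at room temperature in Tris/NaCl/DTT/glycerol buffer and was followed by washing, 0.1% formaldehyde crosslinking, proximity ligation (BsaI/T4 ligase, 1 h, 37 °C), PCR amplification and sequencing on an Illumina NextSeq500. Binding signal is the ratio of a hexamer's read frequency for a factor to its frequency for the tag-only sample.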

ETV3L = molecular target: T2, ETV3L (Homo sapiens, UniProt Q6ZN32 1-361)
T2 sequence: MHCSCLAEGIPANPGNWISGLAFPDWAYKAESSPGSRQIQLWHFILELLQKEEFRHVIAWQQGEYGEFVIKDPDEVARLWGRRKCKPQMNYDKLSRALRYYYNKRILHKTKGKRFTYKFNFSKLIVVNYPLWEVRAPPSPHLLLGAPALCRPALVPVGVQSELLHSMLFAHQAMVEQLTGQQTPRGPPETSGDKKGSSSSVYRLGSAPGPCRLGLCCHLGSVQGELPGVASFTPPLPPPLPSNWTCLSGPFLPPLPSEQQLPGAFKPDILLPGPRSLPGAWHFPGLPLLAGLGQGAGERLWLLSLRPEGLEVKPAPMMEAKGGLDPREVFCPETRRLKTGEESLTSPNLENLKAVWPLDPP
How it was run: as §1

ETS2 = molecular target: T3, ETS2 (Homo sapiens, UniProt P15036 1-469)
T3 sequence: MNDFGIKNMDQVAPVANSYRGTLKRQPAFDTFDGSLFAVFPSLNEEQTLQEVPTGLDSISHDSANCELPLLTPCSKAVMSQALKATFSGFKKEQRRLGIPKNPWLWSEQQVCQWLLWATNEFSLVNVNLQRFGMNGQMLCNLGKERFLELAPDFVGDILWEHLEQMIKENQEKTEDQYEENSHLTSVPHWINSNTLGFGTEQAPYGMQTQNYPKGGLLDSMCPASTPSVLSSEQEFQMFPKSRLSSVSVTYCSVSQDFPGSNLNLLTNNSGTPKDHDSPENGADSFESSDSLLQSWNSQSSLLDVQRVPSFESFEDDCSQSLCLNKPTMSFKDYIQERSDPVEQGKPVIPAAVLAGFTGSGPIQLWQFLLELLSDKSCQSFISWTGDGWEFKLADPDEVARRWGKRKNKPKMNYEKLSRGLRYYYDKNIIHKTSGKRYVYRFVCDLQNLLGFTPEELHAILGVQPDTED
How it was run: as §1

SPDEF = molecular target: T4, SPDEF (Homo sapiens, UniProt O95238 1-335)
T4 sequence: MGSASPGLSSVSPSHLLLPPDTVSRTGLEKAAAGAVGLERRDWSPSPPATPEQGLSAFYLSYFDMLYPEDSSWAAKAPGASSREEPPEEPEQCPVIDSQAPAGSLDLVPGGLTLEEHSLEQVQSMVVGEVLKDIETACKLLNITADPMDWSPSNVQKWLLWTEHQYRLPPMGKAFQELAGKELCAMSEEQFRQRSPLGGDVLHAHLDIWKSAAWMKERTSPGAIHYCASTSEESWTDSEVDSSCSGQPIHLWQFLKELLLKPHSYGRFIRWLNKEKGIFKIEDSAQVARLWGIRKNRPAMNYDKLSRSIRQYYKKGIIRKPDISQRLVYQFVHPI
How it was run: as §1

ETV7 = molecular target: T5, ETV7 (Homo sapiens, UniProt Q9Y603 1-341)
T5 sequence: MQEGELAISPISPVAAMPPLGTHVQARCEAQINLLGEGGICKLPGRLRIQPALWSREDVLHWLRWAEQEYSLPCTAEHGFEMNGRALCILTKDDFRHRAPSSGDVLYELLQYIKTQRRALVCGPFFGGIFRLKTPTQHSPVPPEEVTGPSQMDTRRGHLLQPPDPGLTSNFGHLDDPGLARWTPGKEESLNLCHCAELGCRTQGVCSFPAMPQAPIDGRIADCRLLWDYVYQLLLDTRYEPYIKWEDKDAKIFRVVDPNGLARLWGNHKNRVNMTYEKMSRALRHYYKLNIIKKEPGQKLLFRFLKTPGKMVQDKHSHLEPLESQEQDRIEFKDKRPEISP
How it was run: as §1

ELF5 = molecular target: T6, ELF5 (Homo sapiens, UniProt Q9UKW6-2 1-255)
T6 sequence: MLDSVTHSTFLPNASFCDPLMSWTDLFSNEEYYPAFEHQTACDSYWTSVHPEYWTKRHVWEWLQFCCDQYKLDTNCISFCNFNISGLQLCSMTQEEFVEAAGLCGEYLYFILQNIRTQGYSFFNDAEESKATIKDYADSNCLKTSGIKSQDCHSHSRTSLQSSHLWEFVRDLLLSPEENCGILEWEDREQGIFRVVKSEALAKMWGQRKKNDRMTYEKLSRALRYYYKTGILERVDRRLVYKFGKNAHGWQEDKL
How it was run: as §1

ETV3 = molecular target: T7, ETV3 (Homo sapiens, UniProt P41162-2 1-143)
T7 sequence: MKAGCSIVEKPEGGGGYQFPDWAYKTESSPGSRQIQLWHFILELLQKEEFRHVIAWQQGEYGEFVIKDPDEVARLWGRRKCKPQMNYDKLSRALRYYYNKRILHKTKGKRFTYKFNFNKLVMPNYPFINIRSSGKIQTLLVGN
How it was run: as §1

ETV6 = ETV6 (Homo sapiens, UniProt P41212 1-452)
How it was run: as §1

ETV6, sequence (P41212 whole entry): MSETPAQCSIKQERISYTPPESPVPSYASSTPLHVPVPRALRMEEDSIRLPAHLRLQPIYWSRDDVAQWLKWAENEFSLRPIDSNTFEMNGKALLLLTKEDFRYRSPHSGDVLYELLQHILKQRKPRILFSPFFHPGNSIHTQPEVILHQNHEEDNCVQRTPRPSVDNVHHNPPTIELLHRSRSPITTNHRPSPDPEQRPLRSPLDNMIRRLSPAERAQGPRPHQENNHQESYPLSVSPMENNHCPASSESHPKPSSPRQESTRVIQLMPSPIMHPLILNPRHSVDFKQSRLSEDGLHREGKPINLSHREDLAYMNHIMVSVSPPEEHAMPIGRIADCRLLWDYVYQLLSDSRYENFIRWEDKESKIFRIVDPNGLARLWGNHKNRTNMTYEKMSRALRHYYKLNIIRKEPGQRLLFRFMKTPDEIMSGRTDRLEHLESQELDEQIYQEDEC

Row | Sequence | binding signal (ERF) | binding signal (ETV3L) | binding signal (ETS2) | binding signal (SPDEF) | binding signal (ETV7) | binding signal (ELF5) | binding signal (ETV3) | binding signal (ETV6)
1 | TTAATG | 1.05 fold enrichment (6-mer frequency, TF over GST control) | 1.19 fold enrichment (6-mer frequency, TF over GST control) | 1.2 fold enrichment (6-mer frequency, TF over GST control) | 1.19 fold enrichment (6-mer frequency, TF over GST control) | 1.26 fold enrichment (6-mer frequency, TF over GST control) | 1.19 fold enrichment (6-mer frequency, TF over GST control) | 1.21 fold enrichment (6-mer frequency, TF over GST control) | 1.19 fold enrichment (6-mer frequency, TF over GST control)
2 | TTCGTC | 1.36 fold enrichment (6-mer frequency, TF over GST control) | 1.23 fold enrichment (6-mer frequency, TF over GST control) | 1.31 fold enrichment (6-mer frequency, TF over GST control) | 1.29 fold enrichment (6-mer frequency, TF over GST control) | 1.22 fold enrichment (6-mer frequency, TF over GST control) | 1.18 fold enrichment (6-mer frequency, TF over GST control) | 1.31 fold enrichment (6-mer frequency, TF over GST control) | 1.23 fold enrichment (6-mer frequency, TF over GST control)
3 | ATTTGG | 1.54 fold enrichment (6-mer frequency, TF over GST control) | 1.46 fold enrichment (6-mer frequency, TF over GST control) | 1.38 fold enrichment (6-mer frequency, TF over GST control) | 1.34 fold enrichment (6-mer frequency, TF over GST control) | 1.41 fold enrichment (6-mer frequency, TF over GST control) | 1.37 fold enrichment (6-mer frequency, TF over GST control) | 1.35 fold enrichment (6-mer frequency, TF over GST control) | 1.45 fold enrichment (6-mer frequency, TF over GST control)
4 | CAAGAT | 1.06 fold enrichment (6-mer frequency, TF over GST control) | 1.13 fold enrichment (6-mer frequency, TF over GST control) | 1.06 fold enrichment (6-mer frequency, TF over GST control) | 1.26 fold enrichment (6-mer frequency, TF over GST control) | 1.02 fold enrichment (6-mer frequency, TF over GST control) | 1.01 fold enrichment (6-mer frequency, TF over GST control) | 1.08 fold enrichment (6-mer frequency, TF over GST control) | 1.01 fold enrichment (6-mer frequency, TF over GST control)
5 | CTACTA | 1.35 fold enrichment (6-mer frequency, TF over GST control) | 1.29 fold enrichment (6-mer frequency, TF over GST control) | 1.26 fold enrichment (6-mer frequency, TF over GST control) | 1.28 fold enrichment (6-mer frequency, TF over GST control) | 1.44 fold enrichment (6-mer frequency, TF over GST control) | 1.24 fold enrichment (6-mer frequency, TF over GST control) | 1.23 fold enrichment (6-mer frequency, TF over GST control) | 1.46 fold enrichment (6-mer frequency, TF over GST control)
6 | AATGAG | 1.2 fold enrichment (6-mer frequency, TF over GST control) | 1.1 fold enrichment (6-mer frequency, TF over GST control) | 1.2 fold enrichment (6-mer frequency, TF over GST control) | 1.01 fold enrichment (6-mer frequency, TF over GST control) | 1.15 fold enrichment (6-mer frequency, TF over GST control) | 1.17 fold enrichment (6-mer frequency, TF over GST control) | 1.13 fold enrichment (6-mer frequency, TF over GST control) | 1.32 fold enrichment (6-mer frequency, TF over GST control)
7 | TTATGT | 1.29 fold enrichment (6-mer frequency, TF over GST control) | 1.26 fold enrichment (6-mer frequency, TF over GST control) | 1.3 fold enrichment (6-mer frequency, TF over GST control) | 1.36 fold enrichment (6-mer frequency, TF over GST control) | 1.3 fold enrichment (6-mer frequency, TF over GST control) | 1.23 fold enrichment (6-mer frequency, TF over GST control) | 1.34 fold enrichment (6-mer frequency, TF over GST control) | 1.43 fold enrichment (6-mer frequency, TF over GST control)
8 | ATGGAT | 1.09 fold enrichment (6-mer frequency, TF over GST control) | 1.16 fold enrichment (6-mer frequency, TF over GST control) | 1.09 fold enrichment (6-mer frequency, TF over GST control) | 1.01 fold enrichment (6-mer frequency, TF over GST control) | 1.16 fold enrichment (6-mer frequency, TF over GST control) | 1.06 fold enrichment (6-mer frequency, TF over GST control) | 1.11 fold enrichment (6-mer frequency, TF over GST control) | 1.09 fold enrichment (6-mer frequency, TF over GST control)
9 | CTTCGT | 1.4 fold enrichment (6-mer frequency, TF over GST control) | 1.32 fold enrichment (6-mer frequency, TF over GST control) | 1.34 fold enrichment (6-mer frequency, TF over GST control) | 1.25 fold enrichment (6-mer frequency, TF over GST control) | 1.4 fold enrichment (6-mer frequency, TF over GST control) | 1.3 fold enrichment (6-mer frequency, TF over GST control) | 1.31 fold enrichment (6-mer frequency, TF over GST control) | 1.31 fold enrichment (6-mer frequency, TF over GST control)
